PubChem BioAssay AID1508600 (Functional Genomics Laboratory (NCATS/FGL), 2020)
Screen size: about 53,000 sequences; about 3,700 (7%) were called active. This is one part of a sample in which actives are shown more often than they occur. Values without a mark were called inactive.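 How the source made its calls: active means gene knockdowns whose robust z-score for IL-1 alpha signal is at least 2 or at most -2, so actives lie on both sides; inactive means the rest.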

Assay: Components of the Cytosolic LPS Sensing Pathway: Gene Identification via Genome-wide siRNA Screen;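 further: robust z of the log signal after scaling to non-targeting control siRNA wells of the plate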
Conditions: RAW264.7 macrophages, IL-1a HTRF, actives lie on both sides, screened at 100 nM (by protocol), cells primed 5 h with Pam3CSK4 first
Summary of the method: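 Mouse macrophage line RAW264.7 is transfected with siRNA (100 nM final), grown 48h, primed with TLR ligand Pam3CSK4 5 h and given intracellular LipidA 24 h. IL-1a in supernatant is read by HTRF and viability by luminescence.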

| Sequence | z-score |
| --- | --- |
| GGCUUUUUAGGAAACUAUATT against Olfr361 | 2.12 (active) |
| CCCGGGUUGGGUGUACAUUTT against Sds | 3.62 (active) |
| GGCAGCAUUAAAACUUAAGTT against Chtop | 2.71 (active) |
| GCUAUUUUCGUCACUUUCUTT against Tssk1 | 0.494 |
| CGACCUGCUCUCAUAGCUUTT against Sycn | -0.702 |
| GGUUCGUGUGGUUUAACAUTT against Afg3l1 | 1.55 |
| CGAAAGAGAUGAUGAUAAUTT against Arrdc3 | 0.641 |
| GCUCAAGUUAAUCUGUUGUTT against Ywhae | 0.962 |
| GGGAGAACAGCGACAAACATT against Cbfb | 1.82 |
| GGUGCAACAAUCAUUUGAATT against Casp4 | -0.431 |
| GGGCAUGAGAAAUCCACAGTT against Rhox9 | -1.23 |
| GGCACUUGAAUUUCUAAGUTT against Cbx5 | 0.0672 |
| CCAUAUAUUAUGGACCUUATT against Hepacam2 | -0.576 |
| CUAUGUGGUCACAAUAGAGTT against Olfr1360 | 0.411 |
| GGAAGACAAUGGUGUGAAATT against Pgm3 | -0.74 |
| GCUUUCAGUGAGGUACAAGTT against Gm4425 | -1.25 |
| GUACACCAGUGGAAGCACATT against Sprr2b | -1.91 |
| UUGAUUUGGUAGCCUGCUCTT against Olfr1303 | 0.962 |
| GGACAGUUCAGAACAAAUUTT against Ccbe1 | -0.168 |
| GGAACAUUUUGGAAAAGACTT against 1300017J02Rik | -0.0855 |
| GGAACAAUUGUUCCUGUGATT against Kcne1 | -2.04 (active) |
| CGUAAGUCAGUGAUGCUAUTT against Srp19 | 1.38 |

| Sequence | z-score |
| --- | --- |
| GCGGAGAAUAACAUAUCUCTT against Fut8 | -0.521 |
| GGAAAGAUGUGGUCCAGCUTT against Sirt3 | 0.373 |
| CCGCUACCAGAUAAACUCGTT against BC053393 | 0.984 |
| GGACAAUGAGAUUCUUCUCTT against Mptx1 | -1.58 |
| GGCUGAAAAUGGGAAGCUUTT against Gm5069 | 0.0536 |
| GCCAUUAAGGAAAUGUUCUTT against Olfr426 | -0.969 |
| GGACACUUAAAGAUCCUGCTT against Armc7 | -0.545 |
| GGACAUUUUCAAACAAGGCTT against Mthfs | -1.07 |
| GCCUUUUAUACAUGUUUGATT against B130024G19Rik | -1.55 |
| GGGAGAGUGUUUGUUCAUUTT against Dusp1 | -0.082 |
| GGUGUUACCCUCCUUAGAGTT against Tmem230 | -1.03 |
| GCAAGAGCUGAGUACUCUGTT against Ahsp | -0.522 |
| GGCUCAGGACUUUGUCUACTT against Lhx4 | -1.19 |
| CCAUUAACGUAAAUUCUGUTT against Ankrd13c | -0.971 |
| GGCUGCUACUUCAGACAGCTT against Pou6f2 | -0.163 |
| GGAUGAUGAGCUGAACUUUTT against Mgrn1 | -0.897 |
| GGCAUGAUCAGCACAUCACTT against Rpap1 | 0.578 |
| GGCAAGCUUCCAGAUCGAATT against Adam23 | 0.0113 |
| GGUUCUUCGGCUUAUGUUGTT against Rgs7bp | 0.537 |
| GCCAUACCUUCAACUGUCGTT against Ncoa2 | -2.42 (active) |
| GAUGGAUCGAACUCUGCACTT against Stard10 | -0.957 |
| GGUCUACUGACUCAAAGUCTT against Mrps33 | 2.2 (active) |

| Sequence | z-score |
| --- | --- |
| GGUGGUUAUUUAUUGGUGATT against Sp6 | -0.272 |
| CCAACAAAAACGUACUUUGTT against 9530091C08Rik | 1.24 |
| GGAAGACAAGGUUUUAGCUTT against Ulbp1 | 1.92 |
| GGUCAGAAGUUAAUUUAUGTT against Rad23b | -0.413 |
| GGGAAUAAUGUCUAGUUUGTT against Fam126a | 0.215 |
| GGGUUGUCUUCAUCUACUUTT against Crhr1 | 3.47 (active) |
| GCUGAAUGCGACAUUUAUATT against Hk2 | 0.668 |
| CCUCCUUUGGACAACGGGUTT against Cyp7a1 | -1.34 |
| GGUCAAACUGAAGAAGGAGTT against Slc7a7 | -1.24 |
| GGUCGAACUUCUGUGCCAUTT against Slc39a8 | 2.39 (active) |
| CCAAGUGGGAUUUGCCAACTT against Ifi47 | -1.68 |
| GCAUAAUAAGCCAAUUCUGTT against Med17 | -0.355 |
| GGUAGUGUCUAACUUCUGGTT against Zkscan17 | 2.13 (active) |
| GGACAACACUGUCAAUCAUTT against Olfr922 | -2.39 (active) |
| CCAGCUGUGUAACACUACCTT against Gfi1 | 1.08 |
| GCUCCGAAGAGCUAAUACUTT against Tmem25 | 0.944 |
| GGACAGUAUGAAUUUGAAUTT against Lcp1 | 2.44 (active) |
| GGAGCUAAAGCUGCUGAUUTT against S100g | -0.404 |
| GGAGCAGCAGAAGAUCCUUTT against Olfr47 | 2.52 (active) |
| GGAGCGAGGAAUCAAUGUUTT against Prss8 | 2.86 (active) |
| GGUGCAACACUCUCUAUUUTT against Afap1l1 | 0.963 |
| CCGUGUGAAUCCCUGCAUUTT against Aldoa | -2.85 (active) |

| Sequence | z-score |
| --- | --- |
| CCAAGUUUAACAUCCAGGGTT against Pfkm | -0.126 |
| GGAUAUGAAACAAUAACAGTT against Arid5b | -0.349 |
| GGCGAUUUCAACUGAAAAUTT against Jakmip1 | 0.548 |
| GGAUCUCGAAGUUACUGCATT against Dnajc5b | 1.77 |
| GGUGGAGGUGUGAUGGAUUTT against Slamf1 | 5.09 (active) |
| CCAAUAAGUGACCUUUUUUTT against Tmprss11b | -0.989 |
| CCCGAGAUGAGGAACUUUUTT against Ndnf | -0.359 |
| GGCAGUCAGCUAAUGCUUATT against Pros1 | -0.372 |
| GGCAUUUUUCUUAGUGAUCTT against Olfr1277 | -2.04 (active) |
| GGCUCUGGCCAUAUUUUGGTT against Olfr549 | -1.44 |
| GGCAGCUGGAAAGACAAAATT against Snca | 1.19 |
| CCAUCAGGGUUACAAGUACTT against 6030458C11Rik | -2.46 (active) |
| GCAAAGCCCUAUUCCUAAUTT against Vmn2r42 | 1.21 |
| GUCCUCGUAGGAACAGCAUTT against Olfr1265 | -1.52 |
| GGAGGACUUAGAGAGUAUGTT against Ctdp1 | -0.595 |
| GGAACUUGGUAUUUAGAUCTT against Rhot2 | 0.295 |
| CCAUGUUCGGACGUGGUCUTT against Shkbp1 | -1.17 |
| GGAUAAGGACCUCUUCUCUTT against Ubl7 | -1.41 |
| GCUGAACCUGCAGCACAUCTT against Mettl7a2 | -0.0665 |
| GGAGAAUCAGGGUAGCACATT against Txnl4a | -0.52 |
| GCUAUUGCCUUAGAUCCAUTT against Lrp6 | 0.384 |
| GGACAGCUUCAUCAAGCCUTT against Cep89 | -0.628 |

| Sequence | z-score |
| --- | --- |
| GGACAAAUUUCUUUUCCUUTT against Atp10a | -0.448 |
| GGGCAACAAGGAGUACUCATT against Prss45 | -1.88 |
| CGAUUUAAAGUAGUAGUGGTT against Dusp28 | -1.13 |
| CCAAAAUAAGUGUGGUCAATT against Vstm2l | -0.623 |
| GGAAGUCCAUCAGCUUUAUTT against Wdr78 | 2.29 (active) |
| CCUAUUACUCAAACACAGATT against Arl5b | -0.257 |
| GGACACAGAUUAAUCAAGATT against Iftap | 0.144 |
| GGUCAACAGAAUGAAAAAUTT against Runx1t1 | -0.211 |
| GGGAACUGCACAAUACAAATT against Ccdc122 | 1.91 |
| CCGAAAAUGGUUAGGACAUTT against Kynu | 1.44 |
| GCUGAAGACCGACUACAAGTT against Cnih1 | 0.569 |
| CGGGACUAUUAUUACUCCATT against Ap2m1 | -1.22 |
| GCUUAUGUUGUUGUGCAUUTT against Zfyve21 | 0.362 |
| GGGAUUGUAUGAGUGCACATT against Coa4 | 0.657 |
| GGUCCUCCAGUUAAUGUCATT against Glra3 | -0.916 |
| GGGAUUUUGAGUUUGAUGCTT against Zc3h10 | -1.03 |
| GCAUCGCUAAGUCCGUCUUTT against Aqp4 | -0.1 |
| CGCAAUUCAGGUACCAAAUTT against Ndufv1 | -0.0623 |
| GGCCCUGUGUCAAAUCAGUTT against Zfand6 | 2.1 (active) |
